# Measured values reported in ChEMBL document CHEMBL4296182, “CO-ADD screening of NIH NCI Diversity Set V”.
# Tested on: Escherichia coli
# Test: Antibacterial activity against Escherichia coli ATCC 25922 (CO-ADD:GN_001); MIC in CAMBH media using NBS plates, by Resazurin F(560/590)
# Type: functional
# Conditions: Concentration 20 uM, ASSAY_TEST Inhibition of Bacterial Growth, detection method Resazurin, Fluorescence (ex560/em590), MEDIA CAMHB, plate type 384well, CORNING #3640, time 18 hr
row,SMILES,Inhibition [%]
1,Oc1ncnc(CN2CCCCC2)c1O,7.79
2,CCOC(=O)Cc1cc(O)c2cc(C)ccc2n1,11.33
3,Sc1nc2c[nH]c(S)nc-2n1,14.36
4,O=C(O)c1ccc(N2CCCCC2)cc1O,7.11
5,NC(CC(=O)Nc1cc(C(F)(F)F)ccc1Cl)=NO,-6.61
6,Cc1c(O)ccc2c(O)c(NC(=O)c3ccc4c(c3)CCC(C)(C)O4)c(=O)oc12 [CYCLONOVOBIOCIC ACID],-1.41
7,CS(=O)(=O)O.Cc1cc2c(cc1[N+](=O)[O-])NC(CNC(C)C)CC2 (centres undefined),3.18
8,O=C(O)CSc1ccc(NC(=O)Nc2ccccc2F)cc1,2.53
9,O=C(O)c1ccccc1-n1c2ccccc2c2ccccc21,7.31
10,C#CCNc1ccc(C(=O)OCC)cc1,-0.61
11,CCOC(=O)N1C/C(=C\c2ccccc2)C(=O)/C(=C/c2ccccc2)C1,0.16
12,CC(C)(C)NC1=NCCNC(c2ccccc2)=C1.CS(=O)(=O)O,7
13,Nc1ccccc1C(=O)Nc1ccc(Cl)cc1Cl,13.8
14,CN(c1cccnc1)c1[nH]cnc2nncc1-2,-0.96
15,O=C(c1ccccc1)c1ccccc1C(=O)c1ccccc1,4.94
16,c1ccc(-n2nnnc2-c2cccc3ccccc23)cc1,-5.59
17,CN1N=C/C(=C/NC(N)=O)C1=O,9.08
18,CCCCC(=O)N1CCCC(C)C1 (centres undefined),4.56
19,CN(C)S(=O)(=O)Nc1ccccn1,-0.96
20,Nc1ncnc2c1ncn2C1C=C(CO)C(O)C1O (centres undefined),9.33

row,SMILES,Inhibition [%]
1,Cc1cc(OCCCCOc2ccc(C#N)cc2)ccc1[N+](=O)[O-],2.94
2,CC1=CC(C)(C(Cl)(Cl)Cl)C(C)=C/C1=N/O (centres undefined),8.83
3,CCOC(=O)c1c(C)nc(C)c(C(=O)OCC)c1-c1ccc(OC)cc1,-21.92
4,CCOC(=O)C(=O)Cc1cccnn1,16.74
5,COc1ccc([N+](=O)[O-])cc1NS(=O)(=O)c1ccc(C)cc1,7.35
6,CC(=O)Oc1ccc(OC(C)=O)c2c1CC1(C)OC1(C)C2 (centres undefined),3.36
7,CCOc1ccc(Nc2c3ccccc3nc3ccccc23)cc1,-17.49
8,CS/C(=C\c1ccc(C(=O)c2ccc(C)cc2)n1C)[S+](C)[O-] (centres undefined),1.09
9,COC(=O)C1=C(C)NC(C)=C(C(=O)OC)C(N2C(=O)CCC2=O)C1 (centres undefined),0.27
10,Cc1ccc(S(=O)(=O)CCOC(=O)CNC(=O)OCc2ccccc2)cc1,0.72
11,CC(=O)Nc1cccc(NC(C)=O)n1,17.6
12,Nc1nc(SCc2ccccn2)c2ncn(C3OC(CO)C(O)C3O)c2n1 (centres undefined),4.84
13,Cn1ncc2c(Nc3cccc(Cl)c3)nc(Nc3cccc(Cl)c3)nc21,4.26
14,Oc1ccc(Nc2ccnc3cc(Cl)ccc23)cc1,-4.01
15,CN(C)c1ncnc2c1ncn2-c1ccccc1,0.85
16,Cc1nc([N+](=O)[O-])cn1-c1nc2ccccn2c1[N+](=O)[O-],12.78
17,Oc1ccc(/C=C\c2cnccn2)cc1,16.94
18,O=C(O)C(Cc1ccccc1N(CCO)CCO)N1C(=O)c2ccccc2C1=O (centres undefined),3.59
19,Nc1ncncc1-c1ccc2ccccc2c1,0.44
